The source of these data is PMC8384837, “Expanding the binding specificity for RNA recognition by a PUF domain”.

Assay in all cases: yeast three-hybrid, YBZ-1, SC-Leu-His + 0.5 mM 3-AT, 4 days
Settings in all cases: tags: N-Gal4 AD-HA kept; label: inside an RPR1-promoter hybrid RNA with tandem MS2 sites; ssRNA

One assay concerns the target PUM1 PUF domain R3-LHH (Homo sapiens, UniProt Q14671 828-1176, C935L;R936H;Q939H). A digest of the protocol:
(§1)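 Each repeat of the Pumilio-1 PUF domain was randomized at its three base-contacting residues, and these libraries were co-expressed from a centromeric plasmid with matching RNA elements in strain YBZ-1. After four days on SC-Leu (input) or SC-Leu-His + 0.5 mM 3-AT (selection), the repeat regions were PCR-amplified and Illumina-sequenced. The interaction score compares variant frequency between input and selection as a log change, computed in log2 with a pseudocount of 1 for absent variants.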

The target in a further assay is PUM1 PUF domain R3-QRA (Homo sapiens, UniProt Q14671 828-1176, C935Q;Q939A). A digest of the protocol: as §1
Another assay has as its target PUM1 PUF domain R3-QRV (Homo sapiens, UniProt Q14671 828-1176, C935Q;Q939V). A digest of the protocol: as §1
A further assay concerns the target PUM1 PUF domain R4-DYI (Homo sapiens, UniProt Q14671 828-1176, N971D;H972Y;Q975I). Summed up: as §1
The next assay has as its target PUM1 PUF domain R4-NNG (Homo sapiens, UniProt Q14671 828-1176, H972N;Q975G). Summed up:
as §1

For another assay, the target named is PUM1 PUF domain R4-YHA (Homo sapiens, UniProt Q14671 828-1176, N971Y;Q975A). Summed up: as §1
A further assay deals with PUM1 PUF domain R7-QPR (Homo sapiens, UniProt Q14671 828-1176, S1079Q;N1080P;E1083R). A digest of the protocol: as §1
The target of the next assay is PUM1 PUF domain R5-QRL (Homo sapiens, UniProt Q14671 828-1176, C1007Q;Q1011L). Summed up:
as §1

A further assay addresses PUM1 PUF domain R5-LYA (Homo sapiens, UniProt Q14671 828-1176, C1007L;R1008Y;Q1011A). A digest of the protocol: as §1
The target in a further assay is PUM1 PUF domain R4-PFT (Homo sapiens, UniProt Q14671 828-1176, N971P;H972F;Q975T). A digest of the protocol: as §1
PUM1 PUF domain R4-PFT, sequence (Q14671 828-1176 N971P/H972F/Q975T): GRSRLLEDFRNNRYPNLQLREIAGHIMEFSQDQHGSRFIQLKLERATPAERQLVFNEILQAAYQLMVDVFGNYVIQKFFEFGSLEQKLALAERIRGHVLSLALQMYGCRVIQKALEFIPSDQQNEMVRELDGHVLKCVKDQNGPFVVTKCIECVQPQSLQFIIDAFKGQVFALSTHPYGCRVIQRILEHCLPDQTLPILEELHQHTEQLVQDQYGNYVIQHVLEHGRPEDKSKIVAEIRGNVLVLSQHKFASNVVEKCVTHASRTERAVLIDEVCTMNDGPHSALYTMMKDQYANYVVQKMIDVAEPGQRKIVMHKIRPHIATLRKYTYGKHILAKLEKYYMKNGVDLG

PUM1 PUF domain R5-LYA, sequence (Q14671 828-1176 C1007L/R1008Y/Q1011A): as the sequence (Q14671 828-1176 N971P/H972F/Q975T) above, with P144N, F145H, T148Q, C180L, R181Y, Q184A counted along it
PUM1 PUF domain R7-QPR, sequence (Q14671 828-1176 S1079Q/N1080P/E1083R): as the sequence (Q14671 828-1176 N971P/H972F/Q975T) above, with P144N, F145H, T148Q, S252Q, N253P, E256R counted along it
PUM1 PUF domain R3-QRA, sequence (Q14671 828-1176 C935Q/Q939A): as the sequence (Q14671 828-1176 N971P/H972F/Q975T) above, with C108Q, Q112A, P144N, F145H, T148Q counted along it
PUM1 PUF domain R3-QRV, sequence (Q14671 828-1176 C935Q/Q939V): as the sequence (Q14671 828-1176 N971P/H972F/Q975T) above, with C108Q, Q112V, P144N, F145H, T148Q counted along it
PUM1 PUF domain R4-NNG, sequence (Q14671 828-1176 H972N/Q975G): as the sequence (Q14671 828-1176 N971P/H972F/Q975T) above, with P144N, F145N, T148G counted along it
PUM1 PUF domain R5-QRL, sequence (Q14671 828-1176 C1007Q/Q1011L): as the sequence (Q14671 828-1176 N971P/H972F/Q975T) above, with P144N, F145H, T148Q, C180Q, Q184L counted along it
PUM1 PUF domain R4-DYI, sequence (Q14671 828-1176 N971D/H972Y/Q975I): as the sequence (Q14671 828-1176 N971P/H972F/Q975T) above, with P144D, F145Y, T148I counted along it
PUM1 PUF domain R3-LHH, sequence (Q14671 828-1176 C935L/R936H/Q939H): as the sequence (Q14671 828-1176 N971P/H972F/Q975T) above, with C108L, R109H, Q112H, P144N, F145H, T148Q counted along it
PUM1 PUF domain R4-YHA, sequence (Q14671 828-1176 N971Y/Q975A): as the sequence (Q14671 828-1176 N971P/H972F/Q975T) above, with P144Y, F145H, T148A counted along it

“GGCUAGAACUAGUGGAUCCCCCGGCGCCCGGCGGCUCGAGCCCGGGUAAGUGUAAGUAGUCUGCAUGCCGCCGGGCGCCAUGCCUGCAGGUCGACUCUAGAAAACAUG”: the binding signal is 5.47 log2 enrichment (interaction score) with PUM1 PUF domain R3-LHH, 3.67 log2 enrichment (interaction score) with PUM1 PUF domain R3-QRA and 3.59 log2 enrichment (interaction score) with PUM1 PUF domain R3-QRV.

Take “GGCUAGAACUAGUGGAUCCCCCGGCGCCCGGCGGCUCGAGCCCGGGUAAGUGUAAUUAGUCUGCAUGCCGCCGGGCGCCAUGCCUGCAGGUCGACUCUAGAAAACAUG”: the binding signal with PUM1 PUF domain R3-QRA was 2.85 log2 enrichment (interaction score); with PUM1 PUF domain R3-QRV it was 2.73 log2 enrichment (interaction score). “GGCUAGAACUAGUGGAUCCCCCGGCGCCCGGCGGCUCGAGCCCGGGUAAGUGUAUAUAGUCUGCAUGCCGCCGGGCGCCAUGCCUGCAGGUCGACUCUAGAAAACAUG”: the results for the binding signal in the assay with PUM1 PUF domain R4-DYI, in the assay with PUM1 PUF domain R4-NNG and with PUM1 PUF domain R4-YHA were 6.31 log2 enrichment (interaction score), 4.95 log2 enrichment (interaction score) and 3.12 log2 enrichment (interaction score), respectively. As for “GGCUAGAACUAGUGGAUCCCCCGGCGCCCGGCGGCUCGAGCCCGGGUAAGUCUAAAUAGUCUGCAUGCCGCCGGGCGCCAUGCCUGCAGGUCGACUCUAGAAAACAUG”, the binding signal with PUM1 PUF domain R7-QPR was 1.84 log2 enrichment (interaction score). In the case of “GGCUAGAACUAGUGGAUCCCCCGGCGCCCGGCGGCUCGAGCCCGGGUAAGUGUGAAUAGUCUGCAUGCCGCCGGGCGCCAUGCCUGCAGGUCGACUCUAGAAAACAUG”, in the assay with PUM1 PUF domain R5-QRL, the binding signal was 3.22 log2 enrichment (interaction score). In the case of “GGCUAGAACUAGUGGAUCCCCCGGCGCCCGGCGGCUCGAGCCCGGGUAAGUGUACAUAGUCUGCAUGCCGCCGGGCGCCAUGCCUGCAGGUCGACUCUAGAAAACAUG”, in the assay with PUM1 PUF domain R4-NNG, the binding signal is 1.82 log2 enrichment (interaction score). As to “GGCUAGAACUAGUGGAUCCCCCGGCGCCCGGCGGCUCGAGCCCGGGUAAGUUUAAAUAGUCUGCAUGCCGCCGGGCGCCAUGCCUGCAGGUCGACUCUAGAAAACAUG”, the binding signal in the assay with PUM1 PUF domain R7-QPR is 5.06 log2 enrichment (interaction score).

Take “GGCUAGAACUAGUGGAUCCCCCGGCGCCCGGCGGCUCGAGCCCGGGUAAGUGUUAAUAGUCUGCAUGCCGCCGGGCGCCAUGCCUGCAGGUCGACUCUAGAAAACAUG”: the binding signal in the assay with PUM1 PUF domain R5-LYA was 3.15 log2 enrichment (interaction score). Regarding “GGCUAGAACUAGUGGAUCCCCCGGCGCCCGGCGGCUCGAGCCCGGGUAAGUGUAAAUAGUCUGCAUGCCGCCGGGCGCCAUGCCUGCAGGUCGACUCUAGAAAACAUG”, the results for the binding signal in the assay with PUM1 PUF domain R4-PFT, in the assay with PUM1 PUF domain R5-LYA and with PUM1 PUF domain R5-QRL were 5.31 log2 enrichment (interaction score), 3.54 log2 enrichment (interaction score) and 3.37 log2 enrichment (interaction score), respectively.
